# From PubChem BioAssay AID651812 (National Center for Advancing Translational Sciences (NCATS), 2012)
# Out of some 2,100 compounds screened, about 650 (31%) were called active. Not shown: some 16% with an inconclusive outcome. Calls come from the whole dose curve; as a rule, active = well fitted inhibition curve with a large enough effect; inconclusive = small, poorly fitted or top-dose-only effect; inactive = flat fitted curve, though single readings scatter. Some of the results follow. Where a call stands in place of a potency, no number is given.
# Experiment: qHTS for inhibitors of Vif-A3G interactions: Cherry picks; note: nearly all actives have a fitted effect of over 80% in size
# Conditions: HeLa A3G-eYFP + Vif (tagged APOBEC3G with the HIV-1 protein that degrades it), 24 h; Potency: eYFP fluorescence increase; series mostly up to 36.9 µM
# Outline: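 HeLa cells stably expressing A3G-eYFP and Vif, cultured overnight then exposed to compounds at several concentrations for 24 hours at 37 C, 5% CO2; cellular yellow fluorescence (488 nm ex, 500-530 nm em) imaged on Acumen, MG132 positive control.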
# Potency is the fitted concentration of half-maximal effect.
row,SMILES,Potency
1,COc1ccc(/C=N/NC(=O)c2cc(OC)c(OC)c(OC)c2)cc1CN1CCc2cc(OC)c(OC)cc2C1C (stereo unspecified),inactive
2,CCC1CC=CC2C1C(=O)N(Cc1ccccc1)C2c1ccoc1 (stereo unspecified),inactive
3,CCCSc1ncc(Cl)c(C(=O)Nc2sc3c(c2C(N)=O)CCCC3)n1,11.6 µM (active)
4,CC(=O)Nc1sc2c(c1-c1nc3ccccc3s1)CCN(C(C)C)C2,18.4 µM (active)
5,CCOc1ccc(/C=N/NC(=O)c2cc3c(OC)cc(OC)c(OC)c3[nH]2)cc1,inactive
6,COc1cc(C(=O)NCC(=O)N2CCN(S(=O)(=O)c3cc(C)ccc3C)CC2)cc(OC)c1OC,inactive
7,CCSc1nccc(-c2nn(-c3ccc(C)cc3)ccc2=O)n1,inactive
8,CN(C)c1ccc(/C=C/c2ccnc3ccc(Br)cc23)cc1,2.59 µM (active)
9,S=C(Nc1ccccc1)N1CCn2c1nc1ccccc12,inactive
10,COc1cc(C2Nc3ccc4ncccc4c3C3=C2C(=O)CCC3)ccc1O (stereo unspecified),inactive
11,CSc1cccc(NC(=O)c2cc3c(COC(C)=O)cnc(C)c3oc2=O)c1,inactive
12,COc1cc(S(=O)(=O)Nc2ccccc2N2CCCCC2)ccc1NC(C)=O,inactive
13,CC1CCN(C(=O)C(C)Sc2nc(-c3ccccc3)cc(C(F)(F)F)n2)CC1 (stereo unspecified),inactive
14,CN1/C(=C\C=C2/SC(=S)NC2=O)C(C)(C)c2ccccc21,2.5 µM (active)
15,CN(C)c1ccc(/C=C/c2ccnc3ccccc23)cc1C=O,inactive
16,Cc1cc(OCC(=O)Nc2nnc(C3CC3)s2)ccc1Cl,inactive
17,Cc1ccc2[nH]c(C)c(/C=C/c3cc[n+](C)cc3)c2c1,1.77 µM (active)
18,CCS(=O)(=O)c1nn2c(N)c(/C=C3/C=CC(=O)C(OC)=C3)c(=O)nc2s1,inactive
19,CCOc1ccc(S(=O)(=O)NCc2ccccn2)cc1NC(=O)c1ccccc1,inactive
20,COc1ccc(-n2c(O)c(/C=N/NS(=O)(=O)c3cccc([N+](=O)[O-])c3)c3ccccc3c2=O)cc1OC,15.8 µM (active)
21,COc1c(-c2ccc(O)c(O)c2)oc2cc(O)cc(O)c2c1=O,inactive

row,SMILES,Potency
1,C=CCn1c(O)c(N=NC(=O)CNC(=O)c2ccco2)c2ccccc21,inactive
2,COc1ccc2[nH]c(C(=O)N/N=C/c3ccc(OC)c(O)c3)cc2c1,inactive
3,Nc1nn(-c2ccccc2)c(N)c1N=Nc1ccccc1,inactive
4,CC(=O)Nc1ccc(S(=O)(=O)Nc2nc3ccccc3nc2Nc2ccc(N)cc2)cc1,inactive
5,O=C(NN=Cc1c(O)ccc2ccccc12)c1ccc2c(c1)OCO2,inactive
6,CCN(CC)c1ccc(/C=C/c2cccc[n+]2C)c(OC)c1,17.7 µM (active)
7,COc1ccc2nc(NC(=O)c3nc(S(=O)(=O)Cc4cccc(C)c4)ncc3Cl)sc2c1,inactive
8,COc1ccc(NC(=O)c2sc3nc(-c4cccnc4)ccc3c2N)cc1OC,3.66 µM (active)
9,N#CC1=C(N)Oc2ccc3ccccc3c2C1c1cccnc1 (stereo unspecified),inactive
10,Cc1ccc(-c2nc3sc(C#N)c(N)n3c(=O)c2C#N)cc1,18.4 µM (active)
11,CC(=O)Nc1cccc(-c2cc(NC=O)c3ncc(-c4ccc(F)c(Cl)c4)n3c2)c1,inactive
12,CCOC(=O)Cn1c(=O)c(-c2cc(Br)ccc2N)nc2ccccc21,11.6 µM (active)
13,O=C(OC12CC3CC(CC(C3)C1)C2)c1ccc(NCc2cc(O)ccc2O)cc1,inactive
14,COc1cccc(/C=N/NC(=O)c2[nH]nc3c2CCc2ccccc2-3)c1,inactive
15,Cc1ccc(-c2csc(NC3OC(=O)c4ccccc43)n2)cc1 (stereo unspecified),inactive
16,CC(=O)Nc1sc(C)c(C)c1C(=O)OCC(=O)Nc1ccccc1,20.6 µM (active)
17,COc1ccc(NC(=O)c2sc3nc4c(cc3c2N)CN(Cc2ccccc2)CC4)c(OC)c1,18.4 µM (active)
18,COC(=O)Cn1c(C)c(/C=C/c2cc[n+](C)cc2)c2ccccc21,13 µM (active)
19,COc1cccc(Cn2c(-c3nonc3NC(C)=O)nc3ccccc32)c1,inactive
20,CNc1cncc(-c2cc(C)c(O)c(C)c2)n1,inactive
21,CC[n+]1ccc(/C=C/c2c[nH]c3ccccc23)cc1,14.6 µM (active)

row,SMILES,Potency
1,CC[n+]1ccccc1/C=C/c1ccc(N(C)C)cc1,18.4 µM (active)
2,Cc1nnc(NC(=O)CSc2nc(C(C)C)nc3ccccc23)s1,inactive
3,COc1cc(C(=O)c2ccc3c(c2)OCO3)cc(OC)c1OC,inactive
4,COc1cc(/C=C(/C(=O)c2cccs2)c2nc3ccccc3[nH]2)ccc1O,inactive
5,COc1cccc(-c2cnc3c(NC=O)cc(-c4cc(OC)c(OC)c(OC)c4)cn23)c1,inactive
6,CN(C)CCNc1ccc2ncn3c4ccc(O)cc4c(=O)c1c23,20.6 µM (active)
7,O=C(NC12CC3CC(CC(C3)C1)C2)c1ccc([N+](=O)[O-])o1,inactive
8,Cc1ccc(CNC(=O)c2ccc3c(c2)NC(=O)C(CS(=O)(=O)Cc2cccc(C)c2)N3)cc1 (stereo unspecified),20.6 µM (active)
9,CC(C)=CCn1c2ccc(NC(=O)NCc3ccc(F)cc3)cc2c(=O)n1C,inactive
10,Nc1c(C(=O)N/N=C/c2ccccc2Cl)oc2nc(-c3ccccc3)cc(-c3ccco3)c12,5.8 µM (active)
11,O=C(c1ccc(CS(=O)c2ccccc2Cl)o1)N1CCN(c2ccccc2F)CC1 (stereo unspecified),inactive
12,CCOC(=O)C(=Cc1ccc(-n2ccnc2)cc1)C(=O)OCC,inactive
13,CC(C)(C)c1ccc(Cn2c(=O)cnc3ccccc32)cc1,inactive
14,CC(=O)c1sc2nc(-c3cccs3)cc(C(F)(F)F)c2c1N,7.31 µM (active)
15,CC1(C(=O)NCc2ccccc2)Cc2c(-c3cccc(C(N)=O)c3)ccnc2O1 (stereo unspecified),inactive
16,COC(=O)c1[nH]c2c(c1C(=O)OC)CCc1ccccc1-2,inactive
17,COc1cc(/C=C(\C#N)c2nc3ccccc3s2)ccc1OCC(=O)Nc1ccccc1,17.7 µM (active)
18,CN(C)c1ccc(/C=C2\Oc3ccc(C#Cc4cccc(N)c4)cc3C2=O)cc1,14 µM (active)
19,COc1ccccc1N1CCN(C(=O)c2cc(=O)c3cc(C)cc(C)c3o2)CC1,inactive
